# Source: PubChem BioAssay AID624173 (National Center for Advancing Translational Sciences (NCATS), 2012)
# Out of some 410,000 compounds screened, about 490 (0.12%) were called active. Not shown: some 1% with an inconclusive outcome. What follows is part of a selection rich in actives, with near analogues and random picks from the rest. Entries that show only a call come without a potency. Values without a mark were called inactive. Calls come from the whole dose curve; as a rule, active = well fitted inhibition curve with a large enough effect; inconclusive = small, poorly fitted or top-dose-only effect; inactive = flat fitted curve, though single readings scatter.
# Molecular target: pyruvate kinase (Trypanosoma brucei) (UniProt Q57TT1)
# Test: qHTS of Trypanosoma Brucei Inhibitors; note: nearly all actives have a fitted effect of over 50% in size
# Conditions: TbPYK enzyme, Kinase-Glo Plus ATP luminescence, 45 min; series mostly up to 76.8 µM
# Description: Members of the Trypanosomatidae family of parasitic protozoans cause a spectrum of diseases throughout the tropical and subtropical world. Sleeping sickness, caused by two subspecies of Trypanosoma brucei, is endemic to areas of sub-Saharan Africa, while Chagas' disease, a manifestation of Trypanosoma cruzi infection, is prevalent throughout Central and South America. In addition, many species of Leishmania are responsible for a range of cutaneous and visceral diseases, causing ulcers, destructive lesions and kalaazar, a lethal infection of the viscera. These diseases cause severe public health and economic burdens on populations that are often already caught in a tragic cycle of poverty, poor nutrition and disease. Collectively, parasites of the trypanosomatid family infect 30 million people worldwide (~500 million live in endemic areas), and account for ~130K deaths annually. Existing treatments have developed little in the past 50 years, and suffer from toxicity, poor efficacy and resistance; the goal of this project is to develop lead drugs that will be suitable for entry into pre-clinical trials.
# Glycolysis in axenically cultured T. cruzi, representing the intracellular pathogenic stage, is also essential for these parasites. {Engel, 1987} This project aims to discover and optimize selective inhibitors of the glycolytic enzyme pyruvate kinase (PYK) from Trypanosoma brucei, the parasite that causes sleeping sickness. […] Trypanosomatid PYKs show significant differences from their human counterparts including only 47-50% sequence identity and different allosteric and activation properties.{Callens, 1992} To this end, a qHTS was done against the MLSMR to discover inhibitors.
# NIH Molecular Libraries Probe Production Network [MLPCN]
# NIH Chemical Genomics Center [NCGC]
# PI Name: Malcolm Walkinshaw, University of Edinburgh
# 2 uL of TbPYK/substrate buffer (columns 1-3, 5-48) are dispensed into Greiner white solid bottom 1536-well assay plates; column 4 receives only TEA buffer as 0x TbPYK controls. Compounds are then transferred via Kalypsys pin tool equipped with 1536-pin array (10 nL slotted pins, V&P Scientific, San Diego, CA). Following addition of compound, 2 uL of ADP (130 uM final concentration, all columns) is added to initiate the reaction. The plates are then incubated at room temperature for 45 minutes. Kinase-Glo Plus reagent is added (3 uL) and plates incubated for 10 minutes, before being transferred to a ViewLux high-throughput CCD imager (PerkinElmer) wherein single end-point measurements of luminescence are acquired using a clear filter. All reagents are diluted in an assay buffer consisting of 50 mM TEA (pH 7.2), 100 mM KCl, 10 mM MgCl2, 0.05% BSA and 0.01% Tween-20.
# All screening operations will be performed on a fully integrated robotic system (Kalypsys, San Diego, CA) containing one RX-130 and two RX-90 anthropomorphic robotic arms (Staeubli, Duncan, SC). Library plates will be screened starting from the lowest and proceeding to the highest concentration. Vehicle-only plates, with DMSO being pin-transferred to columns 5-48, will be inserted uniformly at the beginning and the end of each library in order to monitor and record any shifts in the background, which can be affected by reagent dispensers or loss in enzyme activity over time. Screening data will be corrected, normalized, and concentration-effect relationships will be derived by using publicly-available curve fitting algorithms developed in-house (http://ncgc.nih.gov/pub/openhts).
# Potency is the fitted concentration of half-maximal effect.
SMILES,Potency,"activity, negative = inhibition"
CC(=O)N1CCC2(CCCN(c3ncccn3)C2)CC1,inactive,–
O=c1c(-c2ccc(F)c(F)c2)nc2cncnc2n1-c1ccccc1,inactive,–
O=c1[nH]c2ccccc2n2c(-c3ccccc3)nnc12,2.82 µM (active),–
Cc1c(Cl)cccc1NC(=O)N1CCN(C(=O)c2nsc3ccccc23)CC1,–,10.2% [at 15.4 µM]
O=C(c1csnn1)N1CCC2(CCN(Cc3nccs3)CC2)CC1,inactive,–
COc1ccc(-n2c(-c3ccc(Cl)cc3)n[nH]c2=S)c(OC)c1,5.62 µM (active),–
O=C(c1cc(C(F)(F)F)cc(C(F)(F)F)c1)N1CCC[C@@]2(CCN(c3ccccn3)C2)C1,inactive,–
O=C(c1cnccn1)N1CCC[C@@]2(CCN(Cc3ccncc3)C2)C1,inactive,–
Cc1nnc(C(=O)NC(C)(C)c2nc(C(=O)NCc3ccc(F)cc3)c(O)c(=O)n2C)o1,inactive,–
O=S(=O)(O)C(F)(F)C(F)(F)C(F)(F)C(F)(F)F,inactive,–
c1ccc(CN2CC[C@@]3(CCCNC3)C2)cc1,inactive,–
CCCc1c2oc(C(=O)O)cc(=O)c2cc2c(=O)cc(C(=O)O)n(CC)c12,inactive,–
O=C(O)CCCCC(=O)O,inactive,–
COc1cc2c(cc1OC)[C@@H](Cc1cc(OC)c(OC)c(OC)c1)[N+](C)(CCCOC(=O)CC/C=C/CCC(=O)OCCC[N+]1(C)CCc3cc(OC)c(OC)cc3[C@H]1Cc1cc(OC)c(OC)c(OC)c1)CC2 (stereo partly drawn),inactive,–
O=P1(N(CCCl)CCCl)NC(OO)CCO1 (stereo not drawn),inactive,–
Cc1ccc(C(=O)NCCc2nnc(SCC(=O)Nc3cccc(C(=O)O)c3)n2C)cc1,inactive,–
CN1CCC2(CC1)CCN(S(=O)(=O)c1ccccc1)CC2,inactive,–
C[N+](C)(CCOc1ccccc1)Cc1cccs1 (tested in a mixture with another compound),inactive,–
O=C(O)[C@@H](S)[C@H](S)C(=O)O,inactive,–
NNc1nnc(NN)c2ccccc12,inactive,–
CCC1(c2ccccc2)C(=O)NC(=O)N(C)C1=O (stereo not drawn),inactive,–
COc1ccc(-n2c(-c3ccc(OC)c(OC)c3)n[nH]c2=S)cc1,3.98 µM (active),–
COc1ccc(S(=O)(=O)NCC(c2ccc(N(C)C)cc2)N2CCCC2)cc1 (stereo not drawn),inactive,–
O=C(N/N=C/c1ccc([N+](=O)[O-])o1)c1cc([N+](=O)[O-])cc([N+](=O)[O-])c1O,inactive,–

SMILES,Potency,"activity, negative = inhibition"
COc1cc(OC)c(-n2cc(-c3ccc(Cl)cc3)[nH]c2=O)cc1Cl,inactive,–
FCOC(C(F)(F)F)C(F)(F)F,inactive,–
O=C(c1ccncc1)N1CCC2(CCCN(C(c3ccccc3)c3ccccc3)C2)CC1,inactive,–
CC1(C)[C@H](O[C@H]2O[C@H](C(=O)O)[C@@H](O)[C@H](O)[C@H]2O[C@@H]2O[C@H](C(=O)O)[C@@H](O)[C@H](O)[C@H]2O)CC[C@@]2(C)[C@H]1CC[C@]1(C)[C@H]2C(=O)C=C2[C@H]3C[C@@](C)(C(=O)O)CC[C@]3(C)CC[C@]21C,inactive,–
CCC(C)C1OC2(C=CC1C)CC1CC(C/C=C(/C)C(OC3CC(OC)C(OC4CC(OC)C(NC(C)=O)C(C)O4)C(C)O3)C(C)/C=C\C=C3\COC4C(O)C(C)=CC(C(=O)O1)C34O)O2 (stereo not drawn),inactive,–
CNC(C)[C@@H](O)c1ccccc1 (stereo partly drawn),inactive,–
CC(C)NC(=O)N1CCC2(CC1)CCN(C(=O)c1cccn1C)CC2,inactive,–
O=C(c1csnn1)N1CCC2(CC1)CN(c1ncccn1)C2,inactive,–
N#Cc1cccc(-c2nc3cnc(N4CCNCC4)nc3n(C3CC3)c2=O)c1,inactive,–
COc1cccc(Cn2c(=O)c(C)nc3cnc(Oc4ccccc4)nc32)c1,inactive,–
CC(C)NC(=O)N1CCCC2(CCN(C(=O)c3cccn3C)CC2)C1,inactive,–
CCOc1cc(C)ccc1OCc1nnc(SCC(=O)Nc2cccc(C(=O)O)c2)n1-c1ccccc1,inactive,–
CC(=O)CC(c1ccccc1)C1C(=O)Oc2ccccc2C1=O (stereo not drawn),inactive,–
CC(=O)OC[C@H]1O[C@@H](O[C@H]2[C@H](O)[C@@H](OC(=O)c3ccccc3C(=O)O)[C@H](O)O[C@@H]2COC(C)=O)[C@H](O)[C@@H](OC(=O)c2ccccc2C(=O)O)[C@@H]1O,inactive,–
CCNc1ncc2nc(CCc3ccccc3)c(=O)n(-c3ccc(OC)cc3)c2n1,inactive,–
c1csc(CN2CCCC3(CCNCC3)C2)n1,inactive,–
C[C@@H]1C[C@H]2[C@@H]3C[C@H](F)C4=CC(=O)C=C[C@@]4(C)[C@]3(F)[C@H](O)C[C@]2(C)[C@@]1(O)C(=O)CO,inactive,–
CCCC[C@H]1C(=O)N(c2ccccc2)N(c2ccc(O)cc2)C1=O,inactive,–
Cc1ccc(S(=O)(=O)NC(=O)NN2C[C@H]3CCC[C@@H]3C2)cc1,inactive,–
C[C@H]1C[C@H]2[C@@H]3CCC4=CC(=O)C=C[C@]4(C)[C@@H]3C(=O)C[C@]2(C)[C@@]1(O)C(=O)CO,inactive,–
CCOC(=O)Cc1cccc(-c2cc(CCCCCCc3ccc(O[C@H]4O[C@H](COC(C)=O)[C@@H](OC(C)=O)[C@H](OC(C)=O)[C@@H]4OC(C)=O)c(-c4cccc(CC(=O)OCC)c4)c3)ccc2O[C@H]2O[C@H](COC(C)=O)[C@@H](OC(C)=O)[C@H](OC(C)=O)[C@@H]2OC(C)=O)c1,inactive,–
CC1(C)O[C@@H]2C[C@@H]3[C@H]4C[C@@H](F)C5=CC(=O)C=C[C@]5(C)[C@@]4(F)[C@@H](O)C[C@]3(C)[C@]2(C(=O)CO)O1,inactive,–
O=C(c1cnccn1)N1CCC2(CCN(Cc3cc(C(F)(F)F)cc(C(F)(F)F)c3)CC2)CC1,inactive,–
CO/N=C(\C(=O)N[C@@H]1C(=O)N2C(C(=O)O)=C(Cn3nnc(C)n3)CS[C@H]12)c1csc(N)n1,inactive,–

SMILES,Potency,"activity, negative = inhibition"
C=CCn1c(C)cc(C2=NNC(=NCC)SC2)c1C,17.8 µM (active),–
C[C@]12CCC3[C@@H](CCC4=CC(=O)CC[C@@]43C)C1CCC2OC(=O)CCc1ccccc1 (stereo partly drawn),inactive,–
COC(=O)[C@@H]1CC2=CC(=O)CC[C@]2(C)[C@@]23O[C@@H]2C[C@@]2(C)[C@@H](CC[C@@]24CCC(=O)O4)[C@H]13,inactive,–
COc1ccc(C(=O)N2CCC3(CC2)CCN(c2ccccn2)CC3)cc1,inactive,–
c1ccc(N2CC[C@@]3(CCCNC3)C2)nc1,inactive,–
CC1(C)NC(=O)N(CC(=O)Nc2ccc(-c3ccccc3)cc2)C1=O,inactive,–
O=C(c1cnccn1)N1CCC2(CCCN(Cc3ccccc3)C2)CC1,inactive,–
CCNC[C@H](O)c1cccc(O)c1,inactive,–
S=c1[nH]nc(-c2ccc(Cl)cc2)n1CC1CCCO1 (stereo not drawn),10 µM (active),–
CC(C)NC(=O)N1CC[C@@]2(CCCN(C(=O)c3cccn3C)C2)C1,inactive,–
CC(C)NC(=O)N1CC[C@@]2(CCCN(C(=O)c3ccco3)C2)C1,inactive,–
O=C(Nc1cccc(F)c1)N1CC[C@@]2(CCCN(C(=O)Oc3ccccc3)C2)C1,inactive,–
COc1ccc(-n2c(=O)c(-c3cn(C)c4ccccc34)nc3cnc(OC)nc32)cc1,inactive,–
C=CCN1CCC23c4c5ccc(O)c4O[C@H]2C(=O)CC[C@@]3(O)C1C5 (stereo partly drawn),inactive,–
COc1cccc(Nc2ncc3ncc(=O)n(C4CC4)c3n2)c1,inactive,–
CCCCCCCCCc1ccc(OCCOCCOCCOCCOCCOCCOCCOCCOCCO)cc1,inactive,–
O=C(c1csnn1)N1CCC[C@@]2(CCN(c3cccc(-c4ccccc4)c3)C2)C1,inactive,–
CCCCC(=O)OCC(=O)[C@H]1[C@H](C)C[C@@H]2[C@@H]3C[C@@H](F)C4=CC(=O)C=C[C@]4(C)[C@@]3(F)[C@@H](O)C[C@@]21C,inactive,–
O=c1c(-c2ccc(F)cc2)nc2cnc(N3CCOCC3)nc2n1-c1ccccc1,inactive,–
CC[C@]1([C@H]2O[C@@H]([C@@H]3O[C@](O)(CO)[C@@H](C)C[C@H]3C)C[C@H]2C)CC[C@@H]([C@]2(C)CC[C@@]3(C[C@@H](O)[C@@H](C)[C@@H]([C@H](C)[C@H](OC)[C@H](C)C(=O)O)O3)O2)O1,inactive,–
O=C(c1cc(C(F)(F)F)cc(C(F)(F)F)c1)N1CCC2(CCCN(c3ccccn3)C2)CC1,inactive,–
CC(O)COc1ccccc1 (stereo not drawn),inactive,–
O=S(O)CNc1ccc(S(=O)(=O)c2ccc(NCS(=O)O)cc2)cc1,inactive,–
Cn1cccc1C(=O)N1CCC[C@@]2(CCN(Cc3nccs3)C2)C1,inactive,–

SMILES,Potency,"activity, negative = inhibition"
Cc1ccc(NC(=O)Cn2c(=O)n(-c3ccccc3)c(=O)c3c4c(sc32)CCCC4)cc1,inactive,–
NC(=O)C(=O)N/N=C/c1ccc([N+](=O)[O-])o1,inactive,–
Cc1ccnc(-n2sc3ccccc3c2=O)n1,20 µM (active),–
COc1cc(C[C@H](C)N)c(OC)cc1Br,inactive,–
CCn1c(C(C)C)n[nH]c1=S,inactive,–
CC(=O)N1CCC2(CCCN(Cc3ccc(C#N)cc3)C2)CC1,inactive,–
O=c1c(CCc2ccccc2)nc2cncnc2n1C1CC1,inactive,–
COc1ccc(Cn2ccn(CC(=O)Nc3cc(C)ccc3C)c(=O)c2=O)cc1,inactive,–
CC[C@]1(C)CC(=O)NC1=O,inactive,–
O=C(Nc1cccc(C(F)(F)F)c1)c1cc(Br)cc(Br)c1O,inactive,–
CCOc1ccc(NS(=O)(=O)c2ccc(N)cc2)nn1,inactive,–
CCOC(=O)C1CCCN(S(=O)(=O)c2cc(-c3cc(C)no3)ccc2OC)C1 (stereo not drawn),inactive,–
CS(=O)(=O)N1CCC[C@@]2(CCN(c3ccncc3)C2)C1,inactive,–
N#Cc1ccc(CN2CCCC3(CCN(C(=O)c4ccco4)CC3)C2)cc1,inactive,–
CC1(C)OC2CC(=O)OC[C@@]23C1CC(=O)[C@]1(C)C3CC[C@@]2(C)C(c3ccoc3)OC(=O)C3O[C@@]321 (stereo partly drawn),inactive,–
CCOc1ccc(N2C(=O)Nc3ccccc3C2(O)C(=O)NCc2ccco2)cc1 (stereo not drawn),inactive,–
CCC(C)[C@@H](N)C(=O)O (stereo partly drawn),inactive,–
CCC(CCC(C)C1CCC2C3CC=C4CC(O)CC[C@@]4(C)C3CC[C@@]12C)C(C)C (stereo partly drawn),inactive,–
Cc1ccc(Cc2c(-c3ccco3)nc3ccc(Cl)cn23)cc1,22.4 µM (active),–
C/C=C1\C2C=C(C)CC1(N)c1ccc(=O)[nH]c1C2 (stereo not drawn),inactive,–
O=C(c1ccco1)N1CCC2(CC1)CN(c1ncccn1)C2,inactive,–
